Inconclusive results are not listed. Active and inactive are the calls of the source. Unless noted, the call rests on the fitted dose curve; in most records, active means well fitted curve in the direction sought with a large enough effect in the repeat runs; inconclusive means weak or mixed curves; inactive means no such curve, though single readings can be large; an effect the other way counts as inactive or inconclusive.
Columns and labels:
[1] = qHTS assay to identify small molecule antagonists of the thyroid receptor (TR) signaling pathway (AID 743065); further: series mostly up to about 70 µM; nearly all actives have a fitted effect of over 55% in size
Procedure, shortened: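 GH3.TRE-Luc rat pituitary cells (two TREs driving luciferase) were dosed with compound, then stimulated with 1 nM T3 (final) for 23.5 h at 37 C. ONE-Glo luminescence was the read-out, with CellTiter-Fluor fluorescence as the cytotoxicity counter-screen.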

[2] = system: thyroid hormone receptor (rat, GH3 cells); test: qHTS assay to identify small molecule agonists of the thyroid receptor (TR) signaling pathway (AID 743066; calls by dose curve)
[3] = biological target: Estrogen receptor (Homo sapiens) (UniProt P03372); test: qHTS assay to identify small molecule antagonists of the estrogen receptor alpha (ER-alpha) signaling pathway (AID 743069; active means well fitted curve in the direction sought with a large enough effect in the signal ratio in the repeat runs, not every such curve was filed as active; the % refers to the signal ratio)
Sequence of Estrogen receptor (Homo sapiens) (P03372 whole entry, looked up): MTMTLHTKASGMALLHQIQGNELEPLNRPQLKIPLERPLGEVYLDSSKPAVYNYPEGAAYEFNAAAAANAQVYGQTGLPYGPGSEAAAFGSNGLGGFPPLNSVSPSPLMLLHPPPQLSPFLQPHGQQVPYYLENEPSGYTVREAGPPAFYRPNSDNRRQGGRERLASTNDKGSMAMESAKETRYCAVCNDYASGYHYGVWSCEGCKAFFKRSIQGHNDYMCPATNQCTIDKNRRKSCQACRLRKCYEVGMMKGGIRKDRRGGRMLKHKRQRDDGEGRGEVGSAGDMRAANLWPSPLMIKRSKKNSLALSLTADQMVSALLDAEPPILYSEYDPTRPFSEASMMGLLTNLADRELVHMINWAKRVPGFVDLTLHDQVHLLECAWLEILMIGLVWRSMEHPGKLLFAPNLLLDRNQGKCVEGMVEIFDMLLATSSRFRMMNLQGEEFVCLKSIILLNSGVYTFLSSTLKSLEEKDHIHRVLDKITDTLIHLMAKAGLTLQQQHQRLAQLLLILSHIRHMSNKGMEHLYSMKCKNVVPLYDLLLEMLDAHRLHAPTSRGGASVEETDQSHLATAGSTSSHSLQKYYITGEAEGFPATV
Procedure, shortened: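 HEK293 ER-alpha-UAS-bla GripTite cells, held overnight in 2% charcoal-stripped FBS, 5,000 cells/well, preincubated 4 h, then compound plus 17beta-estradiol for 18 h at 37C. Beta-lactamase read by LiveBLAzer B/G FRET substrate, 2 h at room temperature.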

[4] = qHTS assay to identify small molecule antagonists of the estrogen receptor alpha (ER-alpha) signaling pathway - cell viability counter screen (AID 743074; calls by dose curve;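 further: HEK293 cells carrying ER-alpha-UAS-bla reporter stimulated with 17beta-estradiol; nearly all actives have a fitted effect of over 45% in size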)
[5] = biological target: Estrogen receptor (Homo sapiens) (UniProt P03372); test: qHTS assay to identify small molecule agonists of the estrogen receptor alpha (ER-alpha) signaling pathway (AID 743075; calls by dose curve)
[6] = biological target: Estrogen receptor (Homo sapiens) (UniProt P03372); test: qHTS assay to identify small molecule agonists of the estrogen receptor alpha (ER-alpha) signaling pathway using the BG1 cell line (AID 743079); further: nearly all actives have a fitted effect of over 20% in size
[7] = qHTS assay to identify small molecule antagonists of the estrogen receptor alpha (ER-alpha) signaling pathway using the BG1 cell line (AID 743080; calls by dose curve;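 further: BG1 cells stimulated with 17beta-estradiol alongside compound; series mostly up to about 70 µM; nearly all actives have a fitted effect of over 25% in size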)
Procedure, shortened: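 Luminescence from a 4×ERE-luciferase reporter in BG1-Luc-4E2 cells served as read-out. Cells, pre-cultured 5 days in stripped-serum phenol-red-free medium, were exposed to compound with 17beta-estradiol co-stimulation for 21.5 h at 37 C.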

[8] = qHTS assay to identify small molecule antagonists of the estrogen receptor alpha (ER-alpha) signaling pathway using the BG1 cell line - cell viability counter screen (AID 743081);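 further: compound given together with 17beta-estradiol as the ER stimulus; series mostly up to about 70 µM; nearly all actives have a fitted effect of over 45% in size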
Aromatase (Homo sapiens) = Aromatase (Homo sapiens) (UniProt P11511); test: qHTS assay to identify aromatase inhibitors (AID 743083); further: series mostly up to about 70 µM; nearly all actives have a fitted effect of over 55% in size
Sequence of Aromatase (Homo sapiens) (P11511 whole entry, looked up): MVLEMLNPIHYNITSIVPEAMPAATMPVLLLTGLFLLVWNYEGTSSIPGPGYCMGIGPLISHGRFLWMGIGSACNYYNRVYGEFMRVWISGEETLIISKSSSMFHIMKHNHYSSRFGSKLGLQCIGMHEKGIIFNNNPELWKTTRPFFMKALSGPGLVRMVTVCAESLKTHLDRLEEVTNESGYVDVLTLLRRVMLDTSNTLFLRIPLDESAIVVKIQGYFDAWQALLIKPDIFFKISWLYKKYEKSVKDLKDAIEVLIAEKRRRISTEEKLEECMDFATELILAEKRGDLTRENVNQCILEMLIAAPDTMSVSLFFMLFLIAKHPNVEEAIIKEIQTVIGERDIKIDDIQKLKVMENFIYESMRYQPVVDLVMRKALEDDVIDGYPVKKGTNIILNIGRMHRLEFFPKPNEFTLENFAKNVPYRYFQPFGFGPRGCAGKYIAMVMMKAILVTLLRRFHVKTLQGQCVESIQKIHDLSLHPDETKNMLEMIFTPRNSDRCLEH

[9] = qHTS assay to identify aromatase inhibitors - cell viability counter screen (AID 743084);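 further: cells stimulated with testosterone during compound exposure; nearly all actives have a fitted effect of over 55% in size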
[10] = biological target: Aryl hydrocarbon receptor (Homo sapiens) (UniProt P35869); test: qHTS assay to identify small molecule that activate the aryl hydrocarbon receptor (AhR) signaling pathway (AID 743085);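 further: HG2L7.5c1 human HepG2 liver cells with stably integrated DRE-driven firefly reporter; series mostly up to about 70 µM; nearly all actives have a fitted effect of over 15% in size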
Sequence of Aryl hydrocarbon receptor (Homo sapiens) (P35869 whole entry, looked up): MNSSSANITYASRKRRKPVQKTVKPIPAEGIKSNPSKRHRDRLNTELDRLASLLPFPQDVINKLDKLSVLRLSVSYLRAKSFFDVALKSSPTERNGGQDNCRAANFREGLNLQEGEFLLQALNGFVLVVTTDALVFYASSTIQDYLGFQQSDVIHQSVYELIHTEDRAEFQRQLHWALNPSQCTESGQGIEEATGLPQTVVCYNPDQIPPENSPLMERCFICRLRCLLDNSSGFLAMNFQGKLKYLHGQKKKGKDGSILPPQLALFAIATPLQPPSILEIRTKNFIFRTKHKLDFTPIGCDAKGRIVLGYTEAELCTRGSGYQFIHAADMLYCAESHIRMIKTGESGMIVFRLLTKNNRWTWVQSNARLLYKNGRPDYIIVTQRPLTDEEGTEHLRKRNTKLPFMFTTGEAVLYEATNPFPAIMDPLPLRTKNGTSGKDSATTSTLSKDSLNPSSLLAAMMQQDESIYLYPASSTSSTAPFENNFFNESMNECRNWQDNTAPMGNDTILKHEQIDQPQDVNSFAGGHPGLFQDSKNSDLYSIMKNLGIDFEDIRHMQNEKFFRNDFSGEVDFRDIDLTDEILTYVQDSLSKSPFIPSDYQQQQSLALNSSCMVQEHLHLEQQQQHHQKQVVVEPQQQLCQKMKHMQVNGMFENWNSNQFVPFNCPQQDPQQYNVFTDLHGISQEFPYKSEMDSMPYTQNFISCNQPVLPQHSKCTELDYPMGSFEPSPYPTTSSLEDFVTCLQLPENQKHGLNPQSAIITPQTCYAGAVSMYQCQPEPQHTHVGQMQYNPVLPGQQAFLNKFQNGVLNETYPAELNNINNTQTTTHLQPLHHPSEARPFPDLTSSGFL
Procedure, shortened: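 Stably transfected human liver carcinoma cells (HG2L7.5c1; 20 DRE-firefly luciferase) were incubated 5 h, dosed, and kept 24 h at 37C. Agonism was scored from increased luciferase luminescence.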

[11] = qHTS assay to identify small molecule that activate the aryl hydrocarbon receptor (AhR) signaling pathway - cell viability counter screen (AID 743086);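 further: HepG2 liver cells carrying the AhR DRE luciferase reporter; series mostly up to about 70 µM; nearly all actives have a fitted effect of over 45% in size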
Procedure, shortened: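 HepG2-AhR-luc (HG2L7.5c1) cells, 4000/well, treated 24 h at 37 C with compound; viability measured as CellTiter-Fluor fluorescence after 30 min in the same wells as the luciferase read.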

[12] = biological target: Peroxisome proliferator-activated receptor gamma (Homo sapiens) (UniProt P37231); test: qHTS assay to identify small molecule agonists of the peroxisome proliferator-activated receptor gamma (PPARg) signaling pathway (AID 743094; active means well fitted activation curve with a large enough effect in the signal ratio in the repeat runs, not every such curve was filed as active; the % refers to the signal ratio)
Sequence of Peroxisome proliferator-activated receptor gamma (Homo sapiens) (P37231 whole entry, looked up): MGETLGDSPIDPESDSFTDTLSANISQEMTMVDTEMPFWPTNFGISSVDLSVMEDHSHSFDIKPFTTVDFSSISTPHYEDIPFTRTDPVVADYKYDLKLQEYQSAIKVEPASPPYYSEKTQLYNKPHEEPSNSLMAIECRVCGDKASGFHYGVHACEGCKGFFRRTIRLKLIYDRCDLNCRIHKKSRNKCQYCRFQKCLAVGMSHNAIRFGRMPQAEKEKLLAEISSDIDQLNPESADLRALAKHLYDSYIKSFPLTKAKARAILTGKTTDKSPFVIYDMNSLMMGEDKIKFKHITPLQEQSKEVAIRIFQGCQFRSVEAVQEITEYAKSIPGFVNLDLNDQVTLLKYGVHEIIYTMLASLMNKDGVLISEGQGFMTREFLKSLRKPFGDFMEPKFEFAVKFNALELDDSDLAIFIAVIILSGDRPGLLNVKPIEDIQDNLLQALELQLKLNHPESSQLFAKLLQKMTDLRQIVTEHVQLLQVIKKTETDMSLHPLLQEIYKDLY
Procedure, shortened: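 Compounds dissolved in DMSO were added to PPARg UAS-bla HEK293H cells for 17 h at 37C, and reporter expression was quantified by fluorescence intensity after 1 h with LiveBLAzer B/G FRET substrate.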

[13] = qHTS assay to identify small molecule antagonists of the peroxisome proliferator-activated receptor gamma (PPARg) signaling pathway - cell viability counter screen (AID 743194); further: nearly all actives have a fitted effect of over 55% in size
Procedure, shortened: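 Cytotoxicity counter screen in PPARg-bla HEK293H cells, same wells as reporter assay. Compounds plus 50 nM rosiglitazone (final) for 17 h at 37 C, then viability read by CellTiter-Glo luminescence.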

[14] = qHTS assay for small molecule agonists of the antioxidant response element (ARE) signaling pathway (AID 743202; active means well fitted activation curve with a large enough effect in the signal ratio in the repeat runs, not every such curve was filed as active; the % refers to the signal ratio)
Procedure, shortened: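 ARE-bla HepG2 cells (beta-lactamase reporter under the antioxidant response element), plated 5 hours, then exposed to compounds 16 hours at 37 C. LiveBLAzer B/G FRET substrate added for 2 hours at room temperature; fluorescence intensity read.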

[15] = qHTS assay for small molecule agonists of the antioxidant response element (ARE) signaling pathway - cell viability counter screen (AID 743203; calls by dose curve; further: nearly all actives have a fitted effect of over 55% in size)
Procedure, shortened: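 Following 16 hrs of compound treatment at 37C, HepG2 cells with an ARE-controlled beta-lactamase gene were lysed with CellTiter-Glo. Luminescence was read after 30 min at room temperature.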

[16] = qHTS assay for small molecule activators of the heat shock response signaling pathway - cell viability counter screen (AID 743209); further: nearly all actives have a fitted effect of over 50% in size
Procedure, shortened: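 Readout: CellTiter-Glo luminescence, 30 min at room temperature. System: HSE-bla HeLa cells, 1500/well, plated overnight. Treatment: compounds in DMSO, 5 h at 37 C.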

[17] = qHTS assay for small molecule activators of the heat shock response signaling pathway (AID 743210; active means well fitted activation curve with a large enough effect in the signal ratio in the repeat runs, with a control signal flat, not every such curve was filed as active; the % refers to the signal ratio; further: series mostly up to about 63 µM)
Procedure, shortened: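 HSE-bla HeLa cells (beta-lactamase reporter under heat shock response elements), plated overnight, then exposed to compounds 5 h at 37 C; LiveBLAzer B/G FRET substrate added, 2.5 h at room temperature, fluorescence intensity read.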

[18] = qHTS assay to identify small molecule agonists of the peroxisome proliferator-activated receptor delta (PPARd) signaling pathway - cell viability counter screen (AID 743211); further: nearly all actives have a fitted effect of over 55% in size
Procedure, shortened: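 In the same wells used for beta-lactamase reporter measurement, cytotoxicity is scored by CellTiter-Glo. HEK293H PPARd-bla cells receive compound for 17 h at 37C following a 5 h settling period.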

[19] = biological target: Peroxisome proliferator-activated receptor gamma (Homo sapiens) (UniProt P37231); test: qHTS assay to identify small molecule antagonists of the peroxisome proliferator-activated receptor gamma (PPARg) signaling pathway (AID 743191; calls by dose curve; further: series mostly up to about 63 µM; nearly all actives have a fitted effect of over 30% in size)
Procedure, shortened: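 GeneBLAzer PPARg UAS-bla HEK293H cells, 5 h post-plating, exposed to compounds 17 h at 37C. LiveBLAzer B/G FRET substrate added for 1 h at room temperature; beta-lactamase reporter read by fluorescence intensity.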

Measured: Potency

Cc1cc(O)c(Cl)cc1C
not listed: [19]
inactive: all other assays above

CCC(C)c1nccnc1OC (stereo not given)
inactive: all assays above

COc1cc(OC)cc(OC)c1
inactive: all assays above

OCCC(F)(F)C(F)(F)C(F)(F)C(F)(F)C(F)(F)C(F)(F)F
not listed: [13]
inactive: all other assays above

O=P(O)(O)C(O)(Cc1cccnc1)P(=O)(O)O
not listed: [19]
inactive: all other assays above

Cc1ccc(OC(=O)CC(C)C)cc1
not listed: [19]
inactive: all other assays above

CC(C)(C)C(=O)CCc1ccc(Cl)cc1
not listed: [16]
inactive: all other assays above
